Screening results from PubChem BioAssay.
Only a selection was taken, and hits are over-represented in it overall.
CHX counter: counter-screen hit for Shiga toxin inhibitors, cycloheximide. cell reporter, cycloheximide protein synthesis inhibition counterscreen. max response, %. 12% of 300,000 active. AID 2314; in the data active = max response mostly above about 13%, no sharp cut-off; inactive = mostly below about 14%; note: read at 38.3 µM for the half of the compounds with a filed dose; 0% is about no effect
Shiga inhibitor: inhibitors of Shiga toxin in Vero cells. Vero cells, Shiga toxin protein synthesis inhibition reporter. inhibition, % at 38.7 µM. 9.2% of 290,000 active; in the data active = inhibition mostly above about 28%, no sharp cut-off; inactive = mostly below about 43%; note: 0% is about no effect
AMA1-RON2 inh: AMA1-RON2 (P. falciparum) interaction inhibition. AlphaScreen AMA1-biotinylated RON2 peptide binding. Potency, µM (top dose mostly 58.2 µM), for the others: at the top dose activity change, negative = inhibition, hits mostly inhibitors. 0.2% of 360,000 active. AID 720542;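 note: potency is the fitted concentration of half-maximal effect; 0% = vehicle wells and -100% = peptide control; nearly all actives have a fitted effect of over 45% in size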
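AMA1 (3D7) with his tag at 25 nM final met compounds first, then biotinylated RON2 peptide at 25 nM; detection used donor plus acceptor beads, 10 µg/mL apiece, read by AlphaScreen after 30 min at room temperature.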
SARS PLP yeast: SARS-CoV PLP inhibition in yeast; S. cerevisiae expressing SARS-CoV PLpro, growth rescue; Potency, µM (doses to about 32.9 µM), for the others: top-dose activity, positive = growth rescue, actives largely listed as activators; 0.19% of 330,000 active; calls by dose curve; note: potency is the fitted concentration of half-maximal effect; 0% is about no effect; nearly all actives have a fitted effect of over 55% in size
AmpC inh detg: blocks E. coli AmpC beta-lactamase in detergent assay. P00811. AID 485294. AmpC hydrolysis of nitrocefin, absorbance 480 nm, 0.01% Triton. Potency, µM (titrated, usually from 114 µM), inactives show top-dose activity change, negative = inhibition, usual class: inhibitors. 0.041% of 370,000 active;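 note: potency is the fitted concentration of half-maximal effect; 0% = no-compound wells and -100% = no-enzyme wells; nearly all actives have a fitted effect of over 25% in size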
Target sequence (P00811 whole entry, looked up): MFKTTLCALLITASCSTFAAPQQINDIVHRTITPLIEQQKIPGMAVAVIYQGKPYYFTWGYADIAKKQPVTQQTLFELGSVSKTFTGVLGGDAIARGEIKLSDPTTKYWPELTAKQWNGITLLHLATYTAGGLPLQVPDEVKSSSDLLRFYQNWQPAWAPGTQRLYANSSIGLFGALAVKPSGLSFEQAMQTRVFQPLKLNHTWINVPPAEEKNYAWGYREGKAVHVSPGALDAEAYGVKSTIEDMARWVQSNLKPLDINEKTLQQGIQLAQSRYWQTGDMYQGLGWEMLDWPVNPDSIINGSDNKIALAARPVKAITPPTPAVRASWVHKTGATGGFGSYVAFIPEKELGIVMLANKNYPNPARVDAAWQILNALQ
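AmpC (5.3 nM in the dispensed reagent) in 20 mM phosphate pH 7.0 with 0.01% (detergent screen) or 0.0001% Triton X-100 was preincubated with compounds for 15 min at room temperature. Nitrocefin was then added from an 800 uM solution, and hydrolysis was followed at 480 nm.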
AmpC no deterg: blocks E. coli AmpC beta-lactamase in detergent-free assay; P00811; AmpC nitrocefin hydrolysis, absorbance 480 nm, 0.0001% Triton; Potency, µM (top dose mostly 57.1 µM), without a hit: at the highest dose activity change, negative = inhibition, hits mostly inhibitors; 0.52% of 330,000 active; AID 485341;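 note: potency is the fitted concentration of half-maximal effect; plate controls were no compound for no effect and no enzyme for full effect; nearly all actives have a fitted effect of over 20% in size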
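20 mM phosphate pH 7.0 + 0.01% (detergent screen) or 0.0001% Triton X-100; 5.3 nM AmpC reagent; cpd preinc 15 min RT; nitrocefin (800 uM stock) to start; A480 q20 s × 4 min; Activity was normalised to no-enzyme and no-compound control wells.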
* = called active by the depositor; [ ] = another dose, or the depositor's remark. Unless noted, calls come from the whole dose curve; as a rule, active = well fitted curve in the direction sought with a large enough effect; inconclusive = small, poorly fitted or top-dose-only effect, or another doubt; inactive = no such curve, though single readings can be large; an effect the other way counts as inactive or inconclusive.

For Cc1nc2ccccc2n1/N=C/c1ccc([N+](=O)[O-])o1 the results were AMA1-RON2 inh -3%.
O=C(CN1CCC(c2nc3ccccc3s2)CC1)NCc1cccs1 was read as CHX counter 26*, Shiga inhibitor 33*, AMA1-RON2 inh -3%, SARS PLP yeast 1%, AmpC inh detg 0% and AmpC no deterg 67%.
O=C(NC(=S)Nc1ccc(N2CCOCC2)cc1)c1ccc2c(c1)OCCO2 was read as CHX counter 42*, Shiga inhibitor 61*, AMA1-RON2 inh 18%, SARS PLP yeast 5%, AmpC inh detg inconclusive and AmpC no deterg -56%.
CC1CCCCC1NC(=O)NC(=O)COC(=O)c1nccnc1N (stereo not given) was read as AMA1-RON2 inh 12%, SARS PLP yeast -7% and AmpC no deterg -19%.
For CCNC(=S)NNC(=O)c1nn(C)c(C)c1Cl the results were CHX counter 26, Shiga inhibitor 82*, AMA1-RON2 inh 116%, SARS PLP yeast 0%, AmpC inh detg -8% and AmpC no deterg -12%.
Cc1ccc(S(=O)(=O)Nc2c(Cl)c(Cl)c(O)c3ccccc23)cc1 was read as CHX counter 34*, Shiga inhibitor 47*, SARS PLP yeast -27%, AmpC inh detg -1% and AmpC no deterg -40%.
`COC(=O)c1ccccc1NC(=O)COC(=O)c1ccccc1N=Nc1ccc(N(C)C)cc1` gave CHX counter 17, Shiga inhibitor 16, AMA1-RON2 inh inconclusive, SARS PLP yeast -1%, AmpC inh detg -16% and AmpC no deterg -35%.
Cc1cccc(Cn2c(C)c(C)c3cc(C(=O)NCCN4CCOCC4)ccc32)c1 was read as CHX counter 8, Shiga inhibitor 2, AMA1-RON2 inh -1%, SARS PLP yeast -14%, AmpC inh detg -5% and AmpC no deterg 175%.
`O=C(NC(=S)NCc1ccccc1)c1ccccc1F` gave CHX counter 13, Shiga inhibitor 10, AMA1-RON2 inh 9%, SARS PLP yeast 17%, AmpC inh detg -1% and AmpC no deterg -18%.
For Cc1ncsc1CCOC(=O)c1ccc(Cl)cc1 the results were CHX counter 35*, Shiga inhibitor 69*, AMA1-RON2 inh -9%, SARS PLP yeast -2%, AmpC inh detg 2% and AmpC no deterg 1%.
Screening CCCN(CCC)c1ncnc2c1cnn2-c1ccc(OC)cc1 returned CHX counter 30*, Shiga inhibitor 66*, AMA1-RON2 inh 4%, SARS PLP yeast 1%, AmpC inh detg inconclusive and AmpC no deterg 47%.
For O=C(CNC(=O)c1ccccc1F)Nc1ccc2c(c1)CCC2 the results were AMA1-RON2 inh -4%, SARS PLP yeast -2%, AmpC inh detg -1% and AmpC no deterg -14%.
For Cc1nc2ccc(NC(=O)c3cccnc3)cc2s1 the results were CHX counter 8, Shiga inhibitor 55, AMA1-RON2 inh -16%, SARS PLP yeast -3%, AmpC inh detg -2% and AmpC no deterg -12%.
O=c1c(CN2CCN(Cc3ccccc3)CC2)coc2ccc(Cl)cc12 was read as CHX counter 18, Shiga inhibitor 28, AMA1-RON2 inh 0%, SARS PLP yeast -3%, AmpC inh detg inconclusive and AmpC no deterg -16%.
`COc1cccc(N2CCN(S(=O)(=O)c3ccc4c(c3)oc(=O)n4C)CC2)c1` gave CHX counter 17*, Shiga inhibitor 15, AMA1-RON2 inh 7%, SARS PLP yeast -2%, AmpC inh detg -2% and AmpC no deterg -15%.
For O=C(CSc1ccc(-c2ccccc2)nn1)NC1CCCCC1 the results were CHX counter 0, Shiga inhibitor -3, AMA1-RON2 inh 0%, AmpC inh detg 3% and AmpC no deterg -6%.
COCCNc1oc(-c2ccc(OC)cc2)nc1C#N was read as AmpC inh detg 14%.
Screening COc1ccc(C2(C(=O)c3ccccc3)C(=O)c3ccccc3C2=O)cc1 returned CHX counter 14*, Shiga inhibitor 37, AMA1-RON2 inh -20%, SARS PLP yeast 1%, AmpC inh detg -6% and AmpC no deterg -4%.
For CN(C)c1ccc(C=C2C(=O)NC(=O)NC2=O)cc1[N+](=O)[O-] the results were CHX counter -2, Shiga inhibitor 3, AMA1-RON2 inh -2%, SARS PLP yeast 8%, AmpC inh detg 6% and AmpC no deterg -23%.
For COC(=O)c1cc(C)nc(Sc2ccccc2N)n1 the results were CHX counter 18*, Shiga inhibitor 45*, AMA1-RON2 inh 87%, SARS PLP yeast 0%, AmpC inh detg 10% and AmpC no deterg -5%.
Clc1ccc(-c2cc(CN3CCOCC3)no2)cc1 was read as CHX counter 54*, Shiga inhibitor 118*, AMA1-RON2 inh -13%, SARS PLP yeast -1%, AmpC inh detg 5% and AmpC no deterg 4%.
For O=C(NC1CCc2ccccc21)C1CCN(S(=O)(=O)c2ccc(-n3cnnn3)cc2)CC1 (stereo not given) the results were CHX counter -2, Shiga inhibitor -17, AMA1-RON2 inh 4%, SARS PLP yeast 1%, AmpC inh detg -9% and AmpC no deterg -37%.
`Cc1ccc2c(c1)-c1c(cnn1CC(=O)N(Cc1ccco1)C1CCCCC1)CO2` gave CHX counter -4, Shiga inhibitor -3, AMA1-RON2 inh -21%, SARS PLP yeast -10%, AmpC inh detg -16% and AmpC no deterg 50µM*.
COc1cccc(N2CCN(C(=O)C3CCN(S(=O)(=O)c4ccc5c(c4)oc(=O)n5C)CC3)CC2)c1 was read as CHX counter 6, Shiga inhibitor -12, AMA1-RON2 inh 13%, SARS PLP yeast -1%, AmpC inh detg -2% and AmpC no deterg 155%.
Screening O=C(NC1CCCC1)C(c1ccncc1)N(C(=O)c1ccco1)c1ccc(Cl)cc1 (stereo not given) returned CHX counter -6, Shiga inhibitor -3, AMA1-RON2 inh 16%, SARS PLP yeast 1%, AmpC inh detg inconclusive and AmpC no deterg 29%.
COc1ccc(-c2noc(C3CCCN(C(=O)c4ccccc4)C3)n2)cc1 (stereo not given) was read as CHX counter 32*, Shiga inhibitor 43*, AMA1-RON2 inh -13%, SARS PLP yeast -2%, AmpC inh detg 1% and AmpC no deterg 30%.
`CN(C)S(=O)(=O)c1cccc(NC(=O)c2cc3ccccc3o2)c1` gave CHX counter 57*, Shiga inhibitor 54, AMA1-RON2 inh 0%, SARS PLP yeast -12%, AmpC inh detg -2% and AmpC no deterg -29%.
Cc1ccc(NC(=O)COC(=O)CCc2ccccc2)c(Cl)c1 was read as CHX counter 4, Shiga inhibitor 4, AMA1-RON2 inh 8%, SARS PLP yeast -3%, AmpC inh detg 4% and AmpC no deterg -27%.
For COc1ccc(NC(=S)NC(=O)c2ccc3c(c2)OCCO3)cc1 the results were AMA1-RON2 inh -12%[11.6 µM], SARS PLP yeast 0% and AmpC no deterg -18%.
